Source: PubChem BioAssay (Tox21)
“And” between values parts separate entries of the source, which are not always exact repeats. Identical values can stand only once. Some compounds were tested as several samples or in several runs, with calls that do not always agree. The source made the active and inactive calls. Unless noted, calls follow the shape of the dose curve; as a rule, active = well fitted curve in the direction sought with a large enough effect in the repeat runs; inconclusive = weak or mixed curves; inactive = no such curve, though single readings can be large; an effect the other way counts as inactive or inconclusive.

Assays:
[1] = qHTS assay to identify small molecule antagonists of the glucocorticoid receptor (GR) signaling pathway - cell viability counter screen (AID 720693); also: nearly all actives have a fitted effect of over 55% in size
[2] = qHTS assay for identifying genotoxic compounds that show differential cytotoxicity against isogenic chicken DT40 cell lines with known DNA damage response pathways - wild type cell line (AID 743012); also: nearly all actives have a fitted effect of over 60% in size; also: potency is read from the fitted curve at half-maximal effect
Summary of the method: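 Quantitative HTS on parental DT40 cells: 40 h compound treatment at 37 C/5% CO2, with viability then determined by CellTiter-Glo luminescence. Values serve as the DNA repair-proficient reference for differential cytotoxicity.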

[3] = qHTS assay for identifying genotoxic compounds that show differential cytotoxicity against isogenic chicken DT40 cell lines with known DNA damage response pathways - Rev3 mutant cell line (AID 743014); also: nearly all actives have a fitted effect of over 55% in size; also: potency is read from the fitted curve at half-maximal effect
[4] = qHTS assay for identifying genotoxic compounds that show differential cytotoxicity against isogenic chicken DT40 cell lines with known DNA damage response pathways - Rad54/Ku70 mutant cell line (AID 743015); also: nearly all actives have a fitted effect of over 60% in size; also: potency is read from the fitted curve at half-maximal effect
[5] = qHTS assay to identify small molecule antagonists of the androgen receptor (AR) signaling pathway - cell viability counter screen (AID 743033; also: nearly all actives have a fitted effect of over 45% in size; also: potency is read from the fitted curve at half-maximal effect)
[6] = molecular target: Androgen receptor (Homo sapiens) (UniProt P10275); assay: qHTS assay to identify small molecule antagonists of the androgen receptor (AR) signaling pathway (AID 743035; active = well fitted inhibition curve with a large enough effect in the signal ratio in the repeat runs, not every such curve was filed as active; inconclusive = weak or mixed curves, or effect the other way; inactive = no such curve, though single readings can be large or run the other way; the % refers to the signal ratio; also: potency is read from the fitted curve at half-maximal effect)
Summary of the method: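 Cell line: GeneBLAzer AR-UAS-bla GripTite (HEK293). Stimulus: R1881 added after compound. Exposure: 16 h, 37C, 5% CO2. Readout: LiveBLAzer B/G FRET fluorescence after 2 h at room temperature.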

[7] = molecular target: Androgen receptor (Homo sapiens) (UniProt P10275); assay: qHTS assay to identify small molecule agonists of the androgen receptor (AR) signaling pathway (AID 743036; active = well fitted activation curve with a large enough effect in the signal ratio in the repeat runs, with a control signal flat, not every such curve was filed as active; inconclusive = weak or mixed curves, or effect the other way; inactive = no such curve, though single readings can be large or run the other way; the % refers to the signal ratio)
Summary of the method: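 In this Tox21 qHTS, 2,000 HEK293 AR-bla cells per well were incubated with compounds for 16 h at 37C and 5% CO2. Fluorescence intensity was recorded 2 h after adding LiveBLAzer B/G FRET substrate at room temperature.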

[8] = molecular target: Androgen receptor (Homo sapiens) (UniProt P10275); assay: qHTS assay to identify small molecule agonists of the androgen receptor (AR) signaling pathway using the MDA cell line (AID 743040; also: nearly all actives have a fitted effect of over 20% in size)
Summary of the method: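 Human breast carcinoma MDA-kb2 reporter cells (MMTV-luc, AR/GR elements) were treated for 16 h at 37C in 0% CO2 following a 5 h settling period. Signal was quantified by ONE-Glo luminescence.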

[9] = molecular target: Androgen receptor (Homo sapiens) (UniProt P10275); assay: qHTS assay to identify small molecule antagonists of the androgen receptor (AR) signaling pathway using the MDA cell line (AID 743042; also: nearly all actives have a fitted effect of over 55% in size; also: potency is read from the fitted curve at half-maximal effect)
Summary of the method: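 MDA-kb2 breast carcinoma cells carrying MMTV-luciferase (AR/GR responsive) were co-treated with compounds and the agonist R1881 for 16 h at 37C. Inhibition read as ONE-Glo luminescence; CellTiter-Fluor fluorescence measured in parallel for cytotoxicity.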

[10] = qHTS assay to identify small molecule antagonists of the thyroid receptor (TR) signaling pathway - cell viability counter screen (AID 743064); also: nearly all actives have a fitted effect of over 50% in size; also: potency is read from the fitted curve at half-maximal effect
Summary of the method: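 Counter screen for cytotoxicity: compound plus T3 (1 nM final) on GH3.TRE-Luc cells, 23.5 h at 37 °C, then fluorescence viability readout with CellTiter-Fluor.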

[11] = qHTS assay to identify small molecule antagonists of the thyroid receptor (TR) signaling pathway (AID 743065); also: nearly all actives have a fitted effect of over 55% in size; also: potency is read from the fitted curve at half-maximal effect; as to activity, negative = inhibition: series mostly up to about 70 µM
Summary of the method: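 GH3.TRE-Luc rat pituitary cells (two TREs driving luciferase) were dosed with compound, then stimulated with 1 nM T3 (final) for 23.5 h at 37 C. ONE-Glo luminescence was the read-out, with CellTiter-Fluor fluorescence as the cytotoxicity counter-screen.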

[12] = tested on: thyroid hormone receptor (rat, GH3 cells); assay: qHTS assay to identify small molecule agonists of the thyroid receptor (TR) signaling pathway (AID 743066; calls by dose curve)
[13] = qHTS assay to identify small molecule antagonists of the estrogen receptor alpha (ER-alpha) signaling pathway - cell viability counter screen (AID 743074; calls by dose curve;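 also: HEK293 cells carrying ER-alpha-UAS-bla reporter stimulated with 17beta-estradiol; nearly all actives have a fitted effect of over 45% in size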; also: potency is read from the fitted curve at half-maximal effect)
[14] = qHTS assay to identify small molecule antagonists of the estrogen receptor alpha (ER-alpha) signaling pathway using the BG1 cell line - cell viability counter screen (AID 743081);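 also: compound given together with 17beta-estradiol as the ER stimulus; nearly all actives have a fitted effect of over 45% in size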; also: potency is read from the fitted curve at half-maximal effect; as to activity change, negative = cytotoxicity: series mostly up to about 70 µM
Aromatase (Homo sapiens) = Aromatase (Homo sapiens) (UniProt P11511); assay: qHTS assay to identify aromatase inhibitors (AID 743083); also: nearly all actives have a fitted effect of over 55% in size; also: potency is read from the fitted curve at half-maximal effect; as to activity, negative = inhibition: series mostly up to about 70 µM
[15] = qHTS assay to identify small molecule antagonists of the androgen receptor (AR) signaling pathway using the MDA cell line - cell viability counter screen (AID 743041; also: nearly all actives have a fitted effect of over 45% in size)
Summary of the method: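 Same-well cytotoxicity was assessed by CellTiter-Fluor in MDA-kb2 AR-luc cells after 16 h of compound treatment under R1881 agonism.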

[16] = molecular target: Estrogen receptor (Homo sapiens) (UniProt P03372); assay: qHTS assay to identify small molecule antagonists of the estrogen receptor alpha (ER-alpha) signaling pathway (AID 743069; active = well fitted curve in the direction sought with a large enough effect in the signal ratio in the repeat runs, not every such curve was filed as active; inconclusive = weak or mixed curves, or effect the other way; inactive = no such curve, though single readings can be large or run the other way; the % refers to the signal ratio; also: potency is read from the fitted curve at half-maximal effect)
Summary of the method: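 Reporter cells (ER-alpha-bla, HEK293 background) are conditioned overnight in stripped-serum medium (2% charcoal-stripped FBS). Compound and 17beta-estradiol exposure runs 18 hr at 37C, 5% CO2.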

[17] = molecular target: Estrogen receptor (Homo sapiens) (UniProt P03372); assay: qHTS assay to identify small molecule agonists of the estrogen receptor alpha (ER-alpha) signaling pathway (AID 743075; calls by dose curve;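 also: HEK293 GripTite cells with ER-alpha and UAS-driven beta-lactamase reporter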)
[18] = molecular target: Estrogen receptor (Homo sapiens) (UniProt P03372); assay: qHTS assay to identify small molecule agonists of the estrogen receptor alpha (ER-alpha) signaling pathway using the BG1 cell line (AID 743079); also: nearly all actives have a fitted effect of over 20% in size; also: potency is read from the fitted curve at half-maximal effect
[19] = qHTS assay to identify small molecule antagonists of the estrogen receptor alpha (ER-alpha) signaling pathway using the BG1 cell line (AID 743080; calls by dose curve;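 also: BG1 cells stimulated with 17beta-estradiol alongside compound; series mostly up to about 70 µM; nearly all actives have a fitted effect of over 25% in size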)
Summary of the method: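 Readout is ONE-Glo luminescence, taken 30 min at room temperature after reagent addition, preceded by a CellTiter-Fluor viability read; BG1-Luc-4E2 cells had received compound and 17beta-estradiol for 21.5 h at 37 C.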
% is scaled to controls: 0 for no effect and ±100 for the full control effect.

Sequence of Estrogen receptor (Homo sapiens) (P03372 whole entry, looked up): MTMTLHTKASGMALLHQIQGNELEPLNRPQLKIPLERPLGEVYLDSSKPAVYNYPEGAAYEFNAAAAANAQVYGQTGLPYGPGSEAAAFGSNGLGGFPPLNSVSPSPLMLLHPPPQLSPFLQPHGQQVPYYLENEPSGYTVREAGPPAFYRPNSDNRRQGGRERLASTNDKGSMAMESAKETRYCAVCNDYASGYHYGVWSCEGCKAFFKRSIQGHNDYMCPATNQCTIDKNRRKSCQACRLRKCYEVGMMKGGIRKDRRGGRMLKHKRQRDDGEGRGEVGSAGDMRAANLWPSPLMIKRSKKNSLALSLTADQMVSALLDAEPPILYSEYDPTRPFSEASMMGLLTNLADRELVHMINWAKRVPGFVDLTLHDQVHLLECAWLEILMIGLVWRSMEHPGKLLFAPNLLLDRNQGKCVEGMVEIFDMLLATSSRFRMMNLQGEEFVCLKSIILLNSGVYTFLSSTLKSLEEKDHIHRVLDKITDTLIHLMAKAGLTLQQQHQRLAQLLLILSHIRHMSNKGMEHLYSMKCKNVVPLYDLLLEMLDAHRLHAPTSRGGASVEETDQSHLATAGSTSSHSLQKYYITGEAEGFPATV
Sequence of Aromatase (Homo sapiens) (P11511 whole entry, looked up): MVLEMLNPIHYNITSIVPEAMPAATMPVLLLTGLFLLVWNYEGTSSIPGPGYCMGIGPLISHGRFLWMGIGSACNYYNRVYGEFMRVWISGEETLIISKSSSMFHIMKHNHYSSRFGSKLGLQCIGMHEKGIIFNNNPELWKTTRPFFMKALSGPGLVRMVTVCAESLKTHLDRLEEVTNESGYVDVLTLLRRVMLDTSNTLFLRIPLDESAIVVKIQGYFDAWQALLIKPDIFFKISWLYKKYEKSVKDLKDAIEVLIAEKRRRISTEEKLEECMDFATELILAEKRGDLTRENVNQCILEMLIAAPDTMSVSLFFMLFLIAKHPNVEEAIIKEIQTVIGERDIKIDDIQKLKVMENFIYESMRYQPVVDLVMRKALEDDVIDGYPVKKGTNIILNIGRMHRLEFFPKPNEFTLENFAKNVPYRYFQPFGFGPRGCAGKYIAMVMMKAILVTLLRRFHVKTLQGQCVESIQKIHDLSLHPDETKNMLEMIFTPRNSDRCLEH
Sequence of Androgen receptor (Homo sapiens) (P10275 whole entry, looked up): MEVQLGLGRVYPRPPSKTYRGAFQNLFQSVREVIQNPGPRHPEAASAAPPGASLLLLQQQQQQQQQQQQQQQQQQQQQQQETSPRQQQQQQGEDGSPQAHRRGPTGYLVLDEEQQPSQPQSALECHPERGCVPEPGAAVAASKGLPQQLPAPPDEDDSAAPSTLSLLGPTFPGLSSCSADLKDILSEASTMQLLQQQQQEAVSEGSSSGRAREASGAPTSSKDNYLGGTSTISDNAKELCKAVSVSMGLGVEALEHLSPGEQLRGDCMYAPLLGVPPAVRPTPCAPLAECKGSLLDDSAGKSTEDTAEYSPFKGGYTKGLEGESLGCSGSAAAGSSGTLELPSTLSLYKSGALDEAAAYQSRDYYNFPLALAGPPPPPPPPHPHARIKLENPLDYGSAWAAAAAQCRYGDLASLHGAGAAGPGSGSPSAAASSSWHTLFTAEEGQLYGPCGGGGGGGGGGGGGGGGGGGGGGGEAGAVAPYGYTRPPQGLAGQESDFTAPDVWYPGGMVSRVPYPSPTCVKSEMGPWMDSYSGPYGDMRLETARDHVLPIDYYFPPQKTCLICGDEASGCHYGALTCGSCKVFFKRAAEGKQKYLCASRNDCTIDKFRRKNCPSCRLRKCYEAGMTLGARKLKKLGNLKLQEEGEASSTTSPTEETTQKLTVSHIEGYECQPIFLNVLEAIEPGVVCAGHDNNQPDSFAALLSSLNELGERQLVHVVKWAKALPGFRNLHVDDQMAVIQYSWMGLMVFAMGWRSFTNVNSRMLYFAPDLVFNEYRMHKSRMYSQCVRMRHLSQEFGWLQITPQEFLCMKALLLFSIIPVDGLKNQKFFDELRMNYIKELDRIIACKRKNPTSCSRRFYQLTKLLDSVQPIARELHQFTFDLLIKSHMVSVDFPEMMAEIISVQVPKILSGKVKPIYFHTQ

CCCCCCCCCc1ccc(OCCOCCO)cc1
active: Potency [2] 2.37 µM and 909 nM | Potency [3] 3.76 µM and 1.81 µM | Potency [4] 3.76 µM and 1.81 µM | Potency [5] 13.4 µM and 8.17 µM | Potency [6] 5.35 µM and 4.6 µM | Potency [9] 4.73 µM and 1.44 µM | Potency [11] 18.8 µM | Potency [13] 15.1 µM and 16.3 µM | Potency [14] 15 µM | Potency (Aromatase (Homo sapiens)) 22.8 µM
18.8 µM (active) and inactive: Potency [10]
inactive: Potency [1] | Potency [7] | Potency [8] | Potency [12]

C=C1[C@H]2CC[C@@H]3[C@H]2C(C)(C)CCC[C@]13C
inactive: Potency [1] | Potency [2] | Potency [3] | Potency [4] | Potency [5] | Potency [15] | Potency [10] | Potency [11] | Potency [12] | Potency [16] | Potency [13] | Potency [17] | Potency [18] | Potency [19] | Potency [14] | Potency (Aromatase (Homo sapiens))

CCCCC/C=C\C/C=C\CCCCCCCC(=O)NC(C)c1ccccc1 (configuration not stated)
inactive: Potency [1] | Potency [2] | Potency [3] | Potency [4] | Potency [5] | Potency [15] | Potency [10] | Potency [11] | Potency [12] | Potency [13] | Potency [17] | Potency [18] | Potency [19] | Potency [14]

CCCCNc1ccc(C(=O)OCCOCCOCCOCCOCCOCCOCCOCCOCCOC)cc1
inactive: Potency [1] | Potency [2] | Potency [3] | Potency [4] | Potency [5] | Potency [15] | Potency [10] | Potency [11] | Potency [12] | Potency [16] | Potency [13] | Potency [17] | Potency [18] | Potency [14] | Potency (Aromatase (Homo sapiens))

NCc1ccccc1Sc1ccccc1CO
active: Potency [2] 21.1 µM | Potency [3] 5.96 µM | Potency [4] 29.8 µM
inactive: Potency [1] | Potency [5] | Potency [6] | Potency [7] | Potency [8] | Potency [15] | Potency [9] | Potency [11] | Potency [12] | Potency [16] | Potency [13] | Potency [17] | Potency [18] | Potency [19] | Potency [14] | Potency (Aromatase (Homo sapiens))

COc1ccc(C(=O)N2CCN(CC(=O)N3CCOCC3)CC2)cc1
inactive: Potency [1] | Potency [2] | Potency [3] | Potency [4] | Potency [5] | Potency [15] | Potency [10] | Potency [11] | Potency [12] | Potency [16] | Potency [13] | Potency [17] | Potency [18] | Potency [19] | Potency [14] | Potency (Aromatase (Homo sapiens))

CN(C)c1ccc(C(c2ccccc2)c2ccc(N(C)C)cc2)cc1
active: Potency [2] 6.86 µM | Potency [3] 6.86 µM | Potency [4] 8.63 µM | Potency [11] 24.3 µM
inactive: Potency [1] | Potency [5] | Potency [7] | Potency [8] | Potency [15] | Potency [9] | Potency [10] | Potency [12] | Potency [13] | Potency [14] | Potency (Aromatase (Homo sapiens))

O=C1c2ccccc2S(=O)(=O)N1CCCCN1CCN(c2ncccn2)CC1
inactive: Potency [1] | Potency [2] | Potency [3] | Potency [4] | Potency [5] | Potency [15] | Potency [10] | Potency [11] | Potency [12] | Potency [16] | Potency [13] | Potency [17] | Potency [18] | Potency [19] | Potency [14] | Potency (Aromatase (Homo sapiens))

Brc1c2ccccc2cc2ccccc12
active: Potency [18] 30.9 µM
inactive: Potency [1] | Potency [2] | Potency [3] | Potency [4] | Potency [5] | Potency [15] | Potency [10] | Potency [11] | Potency [12] | Potency [13] | Potency [14]

Brc1c2ccccc2c(Br)c2ccccc12
inactive: viability change, negative = cytotoxic [1] -12.6% [at 7.04 µM] | activity change, negative = cytotoxicity [2] 2.6% [at 8.52 µM] | activity, negative = cytotoxicity [3] 2.95% [at 8.53 µM] | activity change, negative = cytotoxicity [4] 3.28% [at 8.55 µM] | activity change, negative = cytotoxicity [5] 0.327% [at 7.04 µM] | activity change, negative = cytotoxic [10] 6.61% [at 8.44 µM] | activity, negative = inhibition [11] 5.77% [at 8.44 µM] | activation [12] 0.426% [at 8.08 µM] | activity, negative = inhibition [16] 17% [at 6.71 µM] | activity, negative = cytotoxicity [13] 9.03% [at 6.72 µM] | activation [18] -3.1% [at 8.47 µM] | activity change, negative = inhibition [19] -5.5% [at 8.47 µM] | activity change, negative = cytotoxicity [14] 5.65% [at 8.47 µM]

CCC(C)O (configuration not stated)
inactive: Potency [1] | Potency [2] | Potency [3] | Potency [4] | Potency [5] | Potency [15] | Potency [10] | Potency [11] | Potency [12] | Potency [14]

C#Cc1cccc(Nc2ncnc3cc(OCCOC)c(OCCOC)cc23)c1
inactive: Potency [1] | Potency [5] | Potency [15] | Potency [10] | Potency [12] | Potency [17] | Potency [18] | Potency [19]
active: Potency [2] 11.9 µM | Potency [3] 21.1 µM | Potency [4] 13.3 µM | Potency (Aromatase (Homo sapiens)) 18.8 µM

CC1(c2ccccc2)OC(C(=O)O)=CC1=O (configuration not stated)
inactive: Potency [1] | Potency [2] | Potency [3] | Potency [4] | Potency [5] | Potency [15] | Potency [10] | Potency [11] | Potency [12] | Potency [13] | Potency [14] | Potency (Aromatase (Homo sapiens))

O=C(O)c1ccc(-n2nc(-c3ccccc3O)nc2-c2ccccc2O)cc1
active: Potency [2] 13.3 µM | Potency [3] 18.8 µM | Potency [4] 18.8 µM | Potency [11] 29.8 µM | Potency [16] 16.9 µM [inconclusive]
inactive: Potency [1] | Potency [5] | Potency [15] | Potency [13] | Potency [17] | Potency [14]

CC[N+](C)(CC)CCOC(=O)C(O)(c1ccccc1)C1CCCCC1 (configuration not stated)
inactive: Potency [1] | Potency [2] | Potency [3] | Potency [4] | Potency [5] | Potency [11] | Potency [12] | Potency [16] | Potency [13] | Potency [17] | Potency [19] | Potency [14] | Potency (Aromatase (Homo sapiens))

CNCCCCOc1ccccc1Cc1ccccc1
active: Potency [2] 4.22 µM | Potency [3] 3.35 µM | Potency [4] 5.31 µM | Potency [10] 11.9 µM | Potency [11] 11.9 µM
inactive: Potency [1] | Potency [5] | Potency [15] | Potency [13] | Potency [17] | Potency [18] | Potency [19] | Potency [14]
